106 molecules from PubChem BioAssay AID624202 (National Center for Advancing Translational Sciences (NCATS), 2012) can be followed below.

In all, about 380,000 compounds went through this assay and about 4,000 (1.1%) were called active. Where a call stands in place of a potency, no number is given. Not shown: some 3% with an inconclusive outcome. The sample holds actives, similar compounds and a random draw of the others, so the mix is not that of the screen. Values without a mark were called inactive. Calls come from the whole dose curve; as a rule, active = well fitted activation curve with a large enough effect; inconclusive = small, poorly fitted or top-dose-only effect; inactive = no such curve, though single readings can be large or run the other way.
Potency is the fitted concentration of half-maximal effect.

The test in a line: qHTS Assay to Identify Small Molecule Activators of BRCA1 Expression. Note: nearly all actives have a fitted effect of over 80% in size. The note with it: MCF7-BRCA1-FFLuc reporter, luminescence, 48 h; series mostly up to 46.1 µM. In a few lines: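 MCF7-BRCA1-FFLuc, 2000 cells/well; 2 h attach, 37 °C/5% CO2; compound 48 h; luciferase substrate 15 min; luminescence end-point. Norm. to genistein 10 microM max activation and DMSO; concentration-response curves fitted.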
A general note: qHTS replaces the single test concentration by a dilution series.
For `O=C(CCS(=O)(=O)c1ccccc1)NC1CCCC1`, the Potency is 10 µM (active).

As to `O=C(c1cnn2c1NC(=C1CC1)C=C2C(F)F)N1CCc2ccccc2C1`, the Potency entry is “inactive”.

With `O=C(c1cccc(Cl)c1)N1CCN(CCc2ccncc2)CC1`, the Potency entry is “inactive”.

With `O=C(c1nnc(-c2ccc(Cl)cc2)o1)C1CCCC1`, the Potency was 11.2 µM (active).

`CC(C)CNC(=S)Nc1ccc(F)cc1`: the Potency is 10 µM (active).

Turning to `O=C(COC(=O)c1ccccc1C(=O)c1ccccc1)c1ccco1`, the Potency entry was “inactive”.

Consider `COc1ccc(N=Cc2c(O)[nH]c3ccccc23)cc1OC`, for which the Potency is 3.16 µM (active).

Consider `Cc1cc(C)c(NC(=O)CCc2c(C)nc3c(c(C)nn3C(C)(C)C)c2C)c(C)c1`, for which the Potency entry was “inactive”.

As for `CCC(=O)c1c[nH]c(C(=O)NCC2CCCO2)c1` (stereo unspecified), the Potency entry was “inactive”.

On to `COCC1CCCCN1C(=O)c1cc(COc2ccc(C)c(C)c2)on1` (stereo unspecified), for which the Potency is 11.2 µM (active).

With `CC(C)=C1SC(N2CCN(c3ccc(C)c(Cl)c3)CC2)=NC1=O`, the Potency result is “inactive”.

As for `Cc1ccccc1CSc1nnc(CCCCCNC(=O)OC(C)(C)C)o1`, the Potency entry was “inactive”.

As to `Cc1ccc(-n2c(SCC(=O)N3CCC(C(=O)O)CC3)nc3ccccc3c2=O)cc1C`, the Potency was 4.47 µM (active).

As for `COc1ccc(-c2csc(Nc3cccc(C)n3)n2)cc1OC`, the Potency is 2.82 µM (active).

On to `Cc1ccccc1OCCSc1nc2ccc(NC(=O)c3ccco3)cc2s1`, for which the Potency result was “inactive”.

As to `O=C1N=C(N2CCOCC2)S/C1=C\C=C/c1ccccc1`, the activation was 0.869% [at 1.84 µM, scaled: vehicle 0%, 10 µM genistein 100%].

With `Cc1ccc(NC(=O)c2oc3ccccc3c2NC(=O)Cc2cccs2)cc1`, the Potency entry was “inactive”.

`CCCCSc1nnc(-c2ccc(C)cc2)o1`: the Potency was 1.78 µM (active).

As for `O=C(Nc1ccccc1)c1ccccc1OCc1ccccc1`, the Potency result was “inactive”.

With `Cc1cccc(NC(=O)COc2ccc(Br)cc2C)n1`, the Potency result is “inactive”.

In the case of `O=C(CC(c1ccccc1)c1ccccc1)NCC(O)c1ccc([N+](=O)[O-])cc1` (stereo unspecified), the Potency result was “inactive”.

For the molecule `CCCCNC(=O)Cn1c(SCc2cccc(Cl)c2)nc2ccncc21`, the Potency result was “inactive”.

Take `CC(C)(C)C(=O)Nc1ccc(-c2cn3cccnc3n2)cc1`: the Potency was 2.82 µM (active).

In the case of `COc1cc2nc(N3CCCN(C)CC3)nc(NC3CC3)c2cc1OC`, the Potency entry was “inactive”.

Take `COc1cc(C)ccc1OCCSc1nc2ccc(NC(=O)c3ccc(C)cc3)cc2s1`: the Potency result was “inactive”.

Take `O=C(CSc1nc(=O)n(Cc2cccnc2)c2c1CCC2)Nc1ccc(F)cc1F`: the Potency result is “inactive”.

As to `S=C(Nc1cccc(Cl)c1)Nc1ccc2c(c1)OCCO2`, the Potency was 11.2 µM (active).

In the case of `C=C1C=C(C)n2ncc(C(=O)Nc3ccccc3O)c2N1`, the Potency result is “inactive”.

Regarding `CC(=O)Nc1cccc(-c2cc(NC(C)=O)c3ncc(-c4ccccc4)n3c2)c1`, the Potency result was “inactive”.

Consider `CCNC(=O)c1sccc1-n1cccc1`, for which the Potency entry is “inactive”.

`Cc1cc2ccccc2n1CCNC(=O)c1ccc(F)cc1`: the Potency entry was “inactive”.

Take `CCCCOC(=O)Nc1nccs1`: the Potency result was “inactive”.

Turning to `CCCOC1CCCN(C(=O)c2cc(COc3cncc(Cl)c3)on2)C1` (stereo unspecified), the Potency was 5.62 µM (active).

For `CCc1nnc(NC(=O)c2cccs2)s1`, the Potency was 12.6 µM (active).

For the molecule `CC(C)(C)c1ccc(C(=O)C[n+]2cccc3cc(Cl)ccc32)cc1`, the Potency result is “inactive”.

In the case of `C/C(=N\Nc1cccc(C(=O)O)c1)c1ccc2c(c1)Nc1ccccc1S2`, the Potency is 7.08 µM (active).

For the molecule `COc1ccc(CNC(=O)c2cc3c(s2)-c2ccccc2OC3)cc1`, the Potency entry is “inactive”.

With `CC(C)c1ccc(NC(=O)Cn2ncc3ccccc32)cc1`, the Potency is 10 µM (active).

For `COc1cc(OC)c(N(C)C(=O)c2cc3c(=O)oc4ccccc4c3s2)cc1Cl`, the Potency entry is “inactive”.

As for `CCOc1ccc(NC(=O)c2ccc(NC(=O)CN3C(=O)C(=O)N(CC(C)C)C3=O)cc2)cc1`, the Potency entry is “inactive”.

Turning to `NS(=O)(=O)c1ccc(NC(=S)N2CCCC2)cc1`, the Potency entry is “inactive”.

For the molecule `CCCCNC(=O)CSc1nccn1Cc1ccccc1`, the Potency result was “inactive”.

As for `Cc1ccc(-c2nnc(SCc3ccccc3C)o2)cc1`, the Potency was 11.2 µM (active).

Turning to `COc1ccccc1C(=O)NCCC(=O)NC1=NCCS1`, the Potency entry was “inactive”.

Consider `COCCNC(=O)c1ccc2c(c1)N=C(C)c1cc(C)ccc1S2`, for which the Potency result is “inactive”.

Regarding `CCCN(CCC)C(=O)C(Cc1ccccc1)NS(=O)(=O)c1ccc2c(c1)c(=O)n(C)c(=O)n2C` (stereo unspecified), the Potency entry was “inactive”.

As to `CCN(CC)c1ccc(/C=C/c2c(C)cnc3ccc(C)cc23)cc1`, the Potency entry was “inactive”.

Regarding `CCn1cc(C(=O)N2CCN(c3cc(C)ccc3C)CC2)c(=O)c2cc(S(=O)(=O)N(C)C3CCCCC3)ccc21`, the Potency result was “inactive”.

Turning to `CC1(C)CCc2cc(S(=O)(=O)N3CCN(c4nc(-c5cccs5)nc5ccccc45)CC3)ccc2O1`, the Potency entry is “inactive”.

With `COc1ccc(CCN2C(=O)CC(N3CCC(C(N)=O)CC3)C2=O)cc1OC` (stereo unspecified), the Potency result is “inactive”.

For `CC(=O)c1ccc(NC(=O)c2nc3nc(C)cc(C(F)F)n3n2)cc1`, the Potency result was “inactive”.

Regarding `CC(=O)c1cccc(NC(=O)c2nc(-c3ccccc3)n(-c3cccc(C)c3)n2)c1`, the Potency result is “inactive”.

In the case of `CC(=O)c1ccc(NC(=O)C2CCN(S(=O)(=O)c3c(C)noc3/C=C/c3ccc(C)cc3)CC2)cc1`, the Potency entry is “inactive”.

For the molecule `Brc1cccc(-c2nnn3c2nc(NC2CCCCC2)c2ccccc23)c1`, the Potency result is “inactive”.

On to `COc1cccc(NC(=O)N(Cc2cn(C)c3ccccc23)C2CCCCCC2)c1`, for which the Potency entry was “inactive”.

Consider `Nc1[nH][nH]c(=O)c1N=Nc1ccc2c(c1)OCO2`, for which the Potency was 12.6 µM (active).

On to `CCOC(OCC)c1ccc(/C=C\c2nccc(N)n2)cc1`, for which the Potency is 3.16 µM (active).

For `CCS(=O)(=O)N1CCc2cc(C(=O)NCc3ccc(OC)cc3)ccc21`, the Potency entry is “inactive”.

Regarding `O=C(NCCN1CCCC(O)C1)c1cc(COc2c(F)cccc2F)on1` (stereo unspecified), the Potency result was “inactive”.

Consider `CCOc1ccc(C(O)Cn2c(=N)n(CCN3CCCCC3)c3ccccc32)cc1` (stereo unspecified), for which the Potency entry was “inactive”.

For `CNc1ccc(-c2nc(-c3ccccc3C)no2)cc1[N+](=O)[O-]`, the Potency entry was “inactive”.

`CCN(C(=O)CSc1nnc(-c2ccncc2)o1)c1ccccc1`: the Potency result is “inactive”.

In the case of `Cc1ccsc1C(=O)NCCc1ccco1`, the Potency was 4.47 µM (active).

Consider `COc1ccc(S(=O)(=O)N(C)C)cc1NC(=O)COC(=O)c1n[nH]c2ccccc12`, for which the Potency entry was “inactive”.

Take `COc1ccccc1CNS(=O)(=O)c1cc(C(=O)NCc2ccccn2)c(Cl)cc1Cl`: the Potency entry is “inactive”.

For the molecule `Nc1ccc(/C=C/c2ccnc3ccccc23)c([N+](=O)[O-])c1`, the Potency result is “inactive”.

On to `Cc1cc(OC(C)C(=O)Nc2sc3c(c2C(N)=O)CCCC3)ccc1Cl` (stereo unspecified), for which the Potency result was “inactive”.

For `COc1ccc(-c2nc(=N)sn2-c2ccccc2)cc1`, the Potency entry was “inactive”.

In the case of `Cc1noc(C)c1CSCC(=O)Nc1nc2ccc(Oc3ccccc3)cc2s1`, the Potency entry is “inactive”.

As for `COc1ccc(S(=O)(=O)NCCSc2nnnn2-c2ccccc2)cc1`, the Potency result is “inactive”.

In the case of `CC1CCN(C2=NC(=O)/C(=C/c3cn[nH]c3-c3ccccc3)S2)CC1`, the Potency result is “inactive”.

Turning to `Cc1ccccc1CCNC(=O)C1CCN(c2nc3ccccc3nc2C(F)(F)F)CC1`, the Potency entry is “inactive”.

With `NS(=O)(=O)c1ccc(NC(=O)CSc2nnc3c(n2)[nH]c2ccccc23)cc1`, the Potency entry is “inactive”.

For `CCN(CC)S(=O)(=O)c1ccc2c(c1)c(=O)c(C(=O)N1CCN(c3cccc(Cl)c3)CC1)cn2C`, the Potency entry was “inactive”.

As to `Cc1cccc(NC(=O)CSCC(=O)Nc2nnc(C3CC3)s2)c1`, the Potency result was “inactive”.

`COc1ccc2cc(CNc3ccc(OC)c(OC)c3)c(=O)n(CC(=O)Nc3ccccc3F)c2c1`: the Potency entry was “inactive”.

In the case of `CCC(C)c1ccc(NC(=O)COC(=O)C2CCCC2)cc1` (stereo unspecified), the Potency result is “inactive”.

`O=C1Oc2ccccc2C(=O)/C1=C/c1ccccc1O`: the Potency result is “inactive”.

Consider `Cc1c2cnn(-c3ccccc3)c(=O)c2c(C)n1C(C)C(=O)Nc1ccc(Br)cc1F` (stereo unspecified), for which the Potency result was “inactive”.

Turning to `Nc1nc(COC(=O)CCC(=O)c2ccc(Cl)cc2)nc(Nc2ccccc2)n1`, the Potency result is “inactive”.

`Cn1cccc1C(=O)Nc1nccs1`: the Potency entry is “inactive”.

For `CCCc1ccc(OCc2ccc(C(=O)N/N=C/c3cccc([N+](=O)[O-])c3)o2)c(OC)c1`, the Potency result is “inactive”.

With `Cc1cc(Cl)ccc1NC(=O)Cc1ccc(NC(=O)N2CCCCc3ccccc32)cc1`, the Potency entry is “inactive”.

Take `CCc1ccc(NC(=O)N[C@H](C(=O)O)C(C)CC)cc1` (stereo partly specified): the Potency entry was “inactive”.

On to `CCC(=O)N1CCc2cc(Br)cc(S(=O)(=O)NCc3ccc(Cl)cc3)c21`, for which the Potency result was “inactive”.

As to `CC(=O)Nc1ccc2nc(SCCOc3cc(C)cc(C)c3)sc2c1`, the Potency entry is “inactive”.

As to `CC(Oc1ccc(Cl)cc1)C(=O)OCC(=O)Nc1ncc(Cl)cc1Cl` (stereo unspecified), the Potency entry is “inactive”.

Consider `O=C(CN1CCCCCC1)Nc1ccc(Br)cc1[N+](=O)[O-]`, for which the Potency result is “inactive”.

Turning to `C/C(=C\C(=O)c1cccnc1)Nc1ccc(C)c(C)c1`, the Potency was 12.6 µM (active).

`OC(CBr)C[n+]1cccc2cc(Br)ccc21` (stereo unspecified): the Potency result is “inactive”.

In the case of `CCC(C)c1ccc(NC(=S)N2CCCC2)cc1` (stereo unspecified), the Potency is 12.6 µM (active).

For `S=C(Nc1ccc(Cl)cc1Cl)N1CCCC1`, the Potency result was “inactive”.

As to `Cn1c(=O)c2sccc2n2c(CCC(=O)NCc3ccccc3Cl)nnc12`, the Potency entry is “inactive”.

As to `Cc1ccc(CN(C(=O)c2ccccc2[N+](=O)[O-])c2ccccn2)cc1`, the Potency entry is “inactive”.

For the molecule `O=C(Nc1nnc(SCc2c(Cl)cccc2Cl)s1)C1CCCO1` (stereo unspecified), the Potency entry was “inactive”.

In the case of `Cn1cc(S(=O)(=O)N2CCCCCC2)cc1C(=O)N1CCN(c2ccc(F)cc2)CC1`, the Potency result was “inactive”.

On to `NC(=O)Nc1ccc(/C=C/c2ccnc3ccccc23)cc1`, for which the Potency entry was “inactive”.

In the case of `Cc1ccccc1-c1nnn(CC(=O)c2ccc(S(=O)(=O)N3CCCC3)cc2)n1`, the Potency result was “inactive”.

On to `COC(=O)[C@@H](NC(=O)NCc1cccc(OC)c1)C(C)C`, for which the Potency result was “inactive”.

For `O=C(COc1ccccc1F)OCc1cc(=O)n2nc(C3CCCCC3)sc2n1`, the Potency result is “inactive”.

`COc1ccc(-c2noc(-c3cccc(OC)c3OC)n2)cc1OC`: the Potency was 3.98 µM (active).

Turning to `CSc1ccccc1NC(=O)c1cc(C2CC2)on1`, the Potency result was “inactive”.

For the molecule `Cc1nc(NC(=O)C2CCCCC2)sc1C`, the Potency was 12.6 µM (active).

For the molecule `COc1ccc(-c2nnc(SCC(=O)Nc3ccccc3C)o2)cc1OC`, the Potency result is “inactive”.

`COc1ccc(C(=O)Nc2ccc(F)cc2F)cc1`: the Potency is 6.31 µM (active).

As for `CC(=O)c1ccc(Nc2nc(C(N)c3ccccc3)cs2)cc1` (stereo unspecified), the Potency result is “inactive”.
